# Assay results taken from PubChem BioAssay (NCATS).
# Where “and” joins values, the source holds several entries; their conditions need not be identical. Identical values can stand only once. Unmarked numbers belong to inactive results. Inconclusive results are not listed. Calls of active or inactive are those of the source. Unless noted, calls follow the shape of the dose curve; as a rule, active = well fitted curve in either direction with a large enough effect (not every such curve was filed as active); inconclusive = small, poorly fitted or top-dose-only effect, or another doubt; inactive = flat fitted curve, though single readings scatter.
# Columns and labels:
# [1] = biological target: Lysosomal acid glucosylceramidase (Homo sapiens) (UniProt P04062); experiment: Glucocerebrosidase-p2 (AID 348; in the data active = potency below about 10 µM; also: potency is read from the fitted curve at half-maximal effect); details: purified GBA, blue fluorogenic substrate, 40 min
# Summary of the method: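 Compounds titrated from 0.6 nM upwards against 0.2 nM enzyme in pH 5.9 citric acid/KH2PO4, taurocholate, tween-20; blue fluorogenic substrate 80 uM, 40 min room temperature, stopped and read Ex 365/Em 440 for AC50.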
# [2] = AP1 Signaling Pathway (AID 357); details: ME-180 AP-1-bla reporter, EGF-induced, beta-lactamase ratio, 5 h; at 7.69 µM (top of the series) unless noted;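 also: ME-180 reporter cells stimulated with EGF at its EC50 level; % is scaled to controls: 0 for no effect and ±100 for the full control effect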
# Summary of the method: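 Read-out was the 460nm/530nm emission ratio (excitation 405nm) after CCF4 loading for 2.5 hours at room temperature. Cells carried an AP-1-driven beta-lactamase reporter, were stimulated with EC50 EGF plus compound for 5 hours, and AC50 values came from titrations.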
# [3] = biological target: Cytochrome P450 1A2 (Homo sapiens) (UniProt P05177); experiment: p450-cyp1a2 (AID 410; calls by dose curve; also: potency is read from the fitted curve at half-maximal effect;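 as to activity change, negative = inhibition: -100% = full effect of reference inhibitor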); details: recombinant CYP1A2, luciferin-ME demethylation, luminescence; series mostly up to 11.4 µM
# Summary of the method: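 Human CYP1A2 (20nM) demethylated Luciferin-ME at its Km (100uM) in 100mM KPO4. After 10 min compound preincubation, NADPH regeneration ran the reaction 60 min at room temperature. Luciferin was read by luminescence, normalized to 57 uM furafylline.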
# [4] = Stat Signaling Pathway (AID 446); details: ME-180 (cervical carcinoma) SIE beta-lactamase reporter, IL-6 stimulated, 5 h; at 7.69 µM (top of the series) unless noted;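 also: ME-180 cervical cancer cells given 40 pM IL-6 alongside compound; SIE-controlled beta-lactamase reporter measured as 460/530 nm FRET emission ratio; % is scaled to controls: 0 for no effect and ±100 for the full control effect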
# Summary of the method: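 IL-6/STAT signaling read in ME-180 cells via an SIE beta-lactamase reporter. Stimulus was 40 pM IL-6 (its AC50) for 5 hrs, so both activation and inhibition register.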
# [5] = biological target: Glucocorticoid receptor (Homo sapiens) (UniProt P04150); experiment: GR-GFP Redistribution (AID 450;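 active = compounds whose dose series gives a full or clear partial fitted curve of increased nuclear translocation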; also: potency is read from the fitted curve at half-maximal effect); details: U2OS GR-GFP nuclear translocation, laser cytometry, 2 h
# [6] = biological target: Glucocorticoid receptor (Homo sapiens) (UniProt P04150); experiment: GR-EFC Redistribution (AID 451; calls by dose curve; also: potency is read from the fitted curve at half-maximal effect); details: CHO-K1 GR-EFC translocation, beta-gal luminescence, 2 h
# Summary of the method: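 CHO-K1 cells stably expressing nuclear-localized β-gal enzyme acceptor and GR fused C-terminally to the enzyme donor fragment; ligand-driven nuclear translocation restores β-gal by complementation. Compounds titrated up to 46 uM final, 2 h at 37 °C; luminescence read.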
# [7] = biological target: Mitogen-activated protein kinase 10 (Mus musculus) (UniProt Q61831); experiment: JNK3 AlphaScreen Assay (AID 530); details: JNK3 lysate, c-Jun phosphorylation; series mostly up to 57.1 µM;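 also: kinase came from lysate of stimulated human HepG2 cells; signal reports phosphorylation of biotinylated GST-cJun 1-79 at Ser73 with 10 µM ATP; % is scaled to controls: 0 for no effect and ±100 for the full control effect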
# Summary of the method: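 JNK3 came from HepG2 lysates pre-activated with IL-1beta and TNF-alpha and phosphorylated biotinylated GST-cJun (1-79) at 10 uM ATP, pH 7.6, room temperature. Compounds were titrated. AlphaScreen signal used anti-phospho-cJun (Ser73) antibody.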
# [8] = biological target: 3',5'-cyclic-AMP phosphodiesterase 4B (Homo sapiens) (UniProt Q07343); experiment: qHTS Assay for Inhibitors of PDE-IV (AID 607; active = well fitted activation curve with a large enough effect in the main read-out, with a control signal flat, not every such curve was filed as active; also: % of control where 0% means no effect); details: HEK293 ACTOne CNG channel cells, membrane potential fluorescence; series mostly up to 22.9 µM
# Summary of the method: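 Live HEK293 cells with a modified cyclic nucleotide-gated (CNG) channel report intracellular cAMP via membrane-potential dye fluorescence (ex 535/em 590 nm). Endogenous PDE-IV was targeted. Compounds were tested at up to 22.9 uM final; RO 20-1724 100 uM served as control.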
# [9] = biological target: Cytochrome P450 2C19 (Homo sapiens) (UniProt P33261); experiment: qHTS Assay for Inhibitors and Substrates of Cytochrome P450 2C19 (AID 899; active = well fitted curve in the direction sought with a large enough effect; an effect the other way counts as inactive or inconclusive; also: nearly all actives have a fitted effect of over 60% in size; also: potency is read from the fitted curve at half-maximal effect); details: recombinant CYP2C19, luciferin-H EGE luminescence; series mostly up to 11.4 µM
# Summary of the method: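 NADPH-dependent conversion of Luciferin-H EGE (10uM, at KM) by 5nM enzyme in 50mM KPO4, 60 min at 37C following 10 min compound preincubation. Stopped with luciferin detection buffer; luminescence read after 20 min.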
# [10] = NFAT Signaling Pathway (AID 444); details: Jurkat NFAT-bla M1, carbachol, beta-lactamase ratio, 5 h; at 7.69 µM (top of the series) unless noted;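 also: carbachol stimulus at about its EC50 of 1 µM final; % is scaled to controls: 0 for no effect and ±100 for the full control effect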
# Summary of the method: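 Jurkat cells carrying an NFAT-driven β-lactamase reporter and co-transfected muscarinic M1 receptor were treated with compound plus carbachol (1 uM final, an EC50 level) for 5 h at 37 °C. CCF4 loading followed for 1 h at RT; 460/530 nm ratio gave %activity.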
# [11] = biological target: Cytochrome P450 2C9 (Homo sapiens) (UniProt P11712); experiment: qHTS Assay for Inhibitors and Substrates of Cytochrome P450 2C9 (AID 883; active = well fitted curve in the direction sought with a large enough effect; an effect the other way counts as inactive or inconclusive; also: potency is read from the fitted curve at half-maximal effect; nearly all actives have a fitted effect of over 60% in size); details: recombinant CYP2C9, luciferin-H luminescence, 60 min; series mostly up to 57.1 µM
# Summary of the method: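 A luminogenic readout tracked human CYP2C9 (10nM) converting deoxyluciferin (100uM, at KM) in 25mM KPO4 during 60 min at 37C with regenerated NADPH. Values normalized to 57uM sulphaphenazole as complete inhibition.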
# [12] = biological target: Cytochrome P450 2D6 (Homo sapiens) (UniProt P10635); experiment: qHTS Assay for Inhibitors and Substrates of Cytochrome P450 2D6 (AID 891; active = well fitted curve in the direction sought with a large enough effect; an effect the other way counts as inactive or inconclusive; also: potency is read from the fitted curve at half-maximal effect; nearly all actives have a fitted effect of over 60% in size); details: recombinant CYP2D6, luciferin-ME EGE luminescence; series mostly up to 11.4 µM
# Summary of the method: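 Human CYP2D6 (5 nM) with 30 uM Luciferin-ME EGE (at Km) in 100 mM KPO4, compound preincubated 10 min, then NADPH regeneration system for 60 min at room temperature. Luciferin read by luminescence; normalized to 1.43 uM quinidine.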
# [13] = biological target: Cytochrome P450 3A4 (Homo sapiens) (UniProt P08684); experiment: qHTS Assay for Activators of Cytochrome P450 3A4 (AID 885; active = well fitted curve in the direction sought with a large enough effect; an effect the other way counts as inactive or inconclusive; also: nearly all actives have a fitted effect of over 65% in size); details: recombinant CYP3A4, Luciferin-PPXE luminescence, 60 min; series mostly up to 57.1 µM
# Summary of the method: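 Quantitative HTS format: compounds preincubated with 20nM human CYP3A4 and Luciferin-PPXE substrate at KM, reaction started by NADPH regeneration, stopped after 60 min, luciferase luminescence read 20 min later.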
# [14] = biological target: Luciferin 4-monooxygenase (Photinus pyralis) (UniProt P08659); experiment: Biochemical firefly luciferase enzyme assay for NPC (AID 624030; active = well fitted curve in the direction sought with a large enough effect; an effect the other way counts as inactive or inconclusive;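 also: purified P. pyralis luciferase at 10 nM with luciferin and ATP substrate; 0% = DMSO and -100% = full luciferase inhibition by PTC124 control; nearly all actives have a fitted effect of over 70% in size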); details: purified P. pyralis luciferase, luminescence, 5 min; series mostly up to 58.6 µM
# Summary of the method: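 Counter-screen for direct inhibition of the luciferase enzyme by approved-drug library compounds, run at 10 nM enzyme in 50 mM Tris acetate (final). Luminescence was read within 5 min of enzyme-buffer addition and normalized to PTC124 versus DMSO (0%).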
# Chain of Glucocorticoid receptor (Homo sapiens) (P04150 whole entry, looked up, the tested form may be a part): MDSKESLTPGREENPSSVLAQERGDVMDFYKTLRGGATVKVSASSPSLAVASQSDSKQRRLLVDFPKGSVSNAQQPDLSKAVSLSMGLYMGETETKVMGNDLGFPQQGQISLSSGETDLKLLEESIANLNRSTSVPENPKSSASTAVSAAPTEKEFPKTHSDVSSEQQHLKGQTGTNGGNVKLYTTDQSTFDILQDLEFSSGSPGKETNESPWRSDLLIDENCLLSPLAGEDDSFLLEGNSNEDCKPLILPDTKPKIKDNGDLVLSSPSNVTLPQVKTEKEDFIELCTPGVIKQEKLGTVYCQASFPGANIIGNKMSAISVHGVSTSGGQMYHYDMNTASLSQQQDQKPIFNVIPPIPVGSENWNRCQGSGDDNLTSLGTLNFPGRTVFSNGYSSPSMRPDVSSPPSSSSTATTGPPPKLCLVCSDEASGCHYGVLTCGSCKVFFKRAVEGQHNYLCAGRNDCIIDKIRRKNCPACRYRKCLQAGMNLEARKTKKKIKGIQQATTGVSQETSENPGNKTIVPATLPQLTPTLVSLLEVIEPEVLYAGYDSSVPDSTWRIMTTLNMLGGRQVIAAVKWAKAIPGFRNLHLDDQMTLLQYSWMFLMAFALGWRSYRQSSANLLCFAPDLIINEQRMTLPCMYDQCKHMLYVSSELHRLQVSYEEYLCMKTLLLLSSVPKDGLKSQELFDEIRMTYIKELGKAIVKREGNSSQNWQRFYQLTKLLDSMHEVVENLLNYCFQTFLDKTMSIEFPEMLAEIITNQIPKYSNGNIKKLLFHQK
# Chain of Lysosomal acid glucosylceramidase (Homo sapiens) (P04062 whole entry, looked up): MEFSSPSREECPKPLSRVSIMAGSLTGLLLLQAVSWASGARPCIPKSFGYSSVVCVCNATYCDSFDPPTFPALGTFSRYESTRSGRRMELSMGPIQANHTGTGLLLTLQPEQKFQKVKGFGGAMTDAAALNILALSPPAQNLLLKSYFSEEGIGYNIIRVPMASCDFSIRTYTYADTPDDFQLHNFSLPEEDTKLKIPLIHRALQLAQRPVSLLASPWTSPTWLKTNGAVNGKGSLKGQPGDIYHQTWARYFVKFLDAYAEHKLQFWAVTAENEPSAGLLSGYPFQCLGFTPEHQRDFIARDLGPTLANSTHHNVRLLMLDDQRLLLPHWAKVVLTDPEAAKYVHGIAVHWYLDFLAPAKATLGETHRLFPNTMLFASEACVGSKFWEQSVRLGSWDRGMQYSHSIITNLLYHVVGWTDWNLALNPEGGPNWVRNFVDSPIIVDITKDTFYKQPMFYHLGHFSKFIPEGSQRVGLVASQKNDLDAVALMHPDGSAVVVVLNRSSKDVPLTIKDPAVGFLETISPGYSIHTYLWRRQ
# Chain of Cytochrome P450 1A2 (Homo sapiens) (P05177 whole entry, looked up): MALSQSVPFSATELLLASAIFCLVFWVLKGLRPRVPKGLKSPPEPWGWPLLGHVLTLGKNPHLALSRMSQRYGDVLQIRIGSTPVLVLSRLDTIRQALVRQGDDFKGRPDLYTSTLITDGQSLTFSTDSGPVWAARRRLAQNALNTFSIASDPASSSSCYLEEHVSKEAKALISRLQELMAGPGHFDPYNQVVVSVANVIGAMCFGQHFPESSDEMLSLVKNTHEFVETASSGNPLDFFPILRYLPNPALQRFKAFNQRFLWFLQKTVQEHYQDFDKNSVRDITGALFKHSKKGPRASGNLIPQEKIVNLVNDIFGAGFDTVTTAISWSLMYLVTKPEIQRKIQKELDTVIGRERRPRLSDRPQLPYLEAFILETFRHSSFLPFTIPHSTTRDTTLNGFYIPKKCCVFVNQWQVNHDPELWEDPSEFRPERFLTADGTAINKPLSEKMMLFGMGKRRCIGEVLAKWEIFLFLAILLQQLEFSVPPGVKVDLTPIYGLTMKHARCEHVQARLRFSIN
# Chain of Cytochrome P450 2D6 (Homo sapiens) (P10635 whole entry, looked up): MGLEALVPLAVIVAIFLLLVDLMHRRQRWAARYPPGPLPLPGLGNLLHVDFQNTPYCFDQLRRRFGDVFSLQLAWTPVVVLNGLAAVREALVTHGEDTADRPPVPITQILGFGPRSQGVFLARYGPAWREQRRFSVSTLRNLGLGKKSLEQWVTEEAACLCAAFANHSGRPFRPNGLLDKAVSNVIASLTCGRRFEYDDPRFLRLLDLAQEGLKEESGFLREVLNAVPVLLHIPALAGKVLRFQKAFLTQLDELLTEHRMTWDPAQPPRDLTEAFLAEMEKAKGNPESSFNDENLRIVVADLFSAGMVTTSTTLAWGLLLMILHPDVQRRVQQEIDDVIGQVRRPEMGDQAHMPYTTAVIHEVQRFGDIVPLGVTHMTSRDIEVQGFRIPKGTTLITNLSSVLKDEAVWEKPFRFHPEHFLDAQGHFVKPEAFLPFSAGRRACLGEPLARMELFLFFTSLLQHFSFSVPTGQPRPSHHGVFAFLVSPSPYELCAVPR
# Chain of 3',5'-cyclic-AMP phosphodiesterase 4B (Homo sapiens) (Q07343 whole entry, looked up): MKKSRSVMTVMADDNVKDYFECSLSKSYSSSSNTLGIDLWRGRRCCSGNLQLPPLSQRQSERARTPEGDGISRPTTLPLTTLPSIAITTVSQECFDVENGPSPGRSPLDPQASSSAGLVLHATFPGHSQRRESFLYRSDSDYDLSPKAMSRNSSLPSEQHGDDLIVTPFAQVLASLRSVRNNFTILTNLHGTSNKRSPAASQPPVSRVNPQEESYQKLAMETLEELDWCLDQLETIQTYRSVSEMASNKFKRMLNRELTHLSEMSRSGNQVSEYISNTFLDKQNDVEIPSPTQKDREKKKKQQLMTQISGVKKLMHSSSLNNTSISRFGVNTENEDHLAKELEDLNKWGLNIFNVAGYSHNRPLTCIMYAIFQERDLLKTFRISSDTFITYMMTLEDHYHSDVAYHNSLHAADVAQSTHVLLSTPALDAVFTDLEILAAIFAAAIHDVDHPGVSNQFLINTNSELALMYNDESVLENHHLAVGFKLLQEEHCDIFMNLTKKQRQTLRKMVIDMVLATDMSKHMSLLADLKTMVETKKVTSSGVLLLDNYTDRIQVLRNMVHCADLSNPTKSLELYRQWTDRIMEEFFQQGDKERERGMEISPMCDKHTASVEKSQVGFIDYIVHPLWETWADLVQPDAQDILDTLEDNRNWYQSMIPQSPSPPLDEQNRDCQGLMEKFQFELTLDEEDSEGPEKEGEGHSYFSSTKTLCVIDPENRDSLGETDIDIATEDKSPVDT
# Chain of Cytochrome P450 2C19 (Homo sapiens) (P33261 whole entry, looked up): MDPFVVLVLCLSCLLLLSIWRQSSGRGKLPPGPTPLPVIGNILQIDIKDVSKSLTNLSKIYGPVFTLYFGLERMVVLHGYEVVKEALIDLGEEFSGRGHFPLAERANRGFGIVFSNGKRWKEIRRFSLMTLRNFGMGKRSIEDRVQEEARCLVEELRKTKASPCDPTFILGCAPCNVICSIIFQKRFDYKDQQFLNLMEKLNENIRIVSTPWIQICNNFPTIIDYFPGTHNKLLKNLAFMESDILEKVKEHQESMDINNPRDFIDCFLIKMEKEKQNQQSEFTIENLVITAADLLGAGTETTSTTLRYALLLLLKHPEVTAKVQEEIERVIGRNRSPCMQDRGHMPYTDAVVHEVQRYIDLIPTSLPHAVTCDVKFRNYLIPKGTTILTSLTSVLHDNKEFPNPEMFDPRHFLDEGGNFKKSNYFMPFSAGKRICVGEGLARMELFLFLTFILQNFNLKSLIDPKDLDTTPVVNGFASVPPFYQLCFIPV
# Chain of Cytochrome P450 3A4 (Homo sapiens) (P08684 whole entry, looked up): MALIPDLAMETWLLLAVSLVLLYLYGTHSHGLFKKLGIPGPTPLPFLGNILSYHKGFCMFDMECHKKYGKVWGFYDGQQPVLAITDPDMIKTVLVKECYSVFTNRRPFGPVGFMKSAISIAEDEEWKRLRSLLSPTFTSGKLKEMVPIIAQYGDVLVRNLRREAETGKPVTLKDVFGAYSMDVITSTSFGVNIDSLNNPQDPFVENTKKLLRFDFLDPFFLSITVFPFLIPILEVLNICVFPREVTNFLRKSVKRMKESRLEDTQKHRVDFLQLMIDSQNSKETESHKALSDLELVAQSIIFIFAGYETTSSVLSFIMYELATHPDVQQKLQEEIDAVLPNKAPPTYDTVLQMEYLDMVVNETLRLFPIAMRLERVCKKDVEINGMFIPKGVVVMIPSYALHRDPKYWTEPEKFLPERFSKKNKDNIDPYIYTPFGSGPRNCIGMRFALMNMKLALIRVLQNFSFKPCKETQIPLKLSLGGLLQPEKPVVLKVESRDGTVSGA
# Chain of Cytochrome P450 2C9 (Homo sapiens) (P11712 whole entry, looked up): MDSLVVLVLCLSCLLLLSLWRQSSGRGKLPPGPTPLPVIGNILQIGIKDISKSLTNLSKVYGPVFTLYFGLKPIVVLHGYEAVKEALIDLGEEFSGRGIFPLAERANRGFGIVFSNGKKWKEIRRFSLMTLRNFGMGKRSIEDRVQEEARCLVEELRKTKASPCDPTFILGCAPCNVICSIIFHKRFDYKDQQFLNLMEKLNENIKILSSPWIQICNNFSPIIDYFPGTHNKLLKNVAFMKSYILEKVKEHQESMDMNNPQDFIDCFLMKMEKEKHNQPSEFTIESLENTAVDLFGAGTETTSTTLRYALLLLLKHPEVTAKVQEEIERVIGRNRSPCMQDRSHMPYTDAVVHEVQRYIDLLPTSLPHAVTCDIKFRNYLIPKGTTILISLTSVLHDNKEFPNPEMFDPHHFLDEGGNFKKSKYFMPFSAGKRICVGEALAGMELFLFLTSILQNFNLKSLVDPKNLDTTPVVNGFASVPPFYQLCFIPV
SMILES,Potency [1],"activity change, negative = inhibition [2]",Potency [3],"activity, negative = inhibition [4]",Potency [5],Potency [6],"activity change, negative = inhibition [7]",outcome [8],Potency [9],"activity change, negative = inhibition [10]",Potency [11],Potency [12],"activity change, positive = activation [13]",outcome [14],"activity change, negative = inhibition [3]"
C[C@@]12CC[C@H](O)C[C@@H]1CC[C@@H]1[C@@H]2CC[C@@]2(C)[C@@H](C3=CC(=O)OC3)[C@H](O)C[C@]12O,> 11.4 µM,15.5%,inactive,8.74%,> 46 µM,> 9.22 µM,1.8% [at 11.4 µM],inactive,inactive,–,–,–,–,–,–
N=C(N)SCc1ccc(Cl)c2ccccc12 (tested in a mixture with another compound),> 11.4 µM,6.29% and 5.72%,251 nM (active) and 158 nM (active),-8.84% and -10.7%,–,–,3.26% [at 11.4 µM] and 4.92% [at 11.4 µM],inactive,–,-1.16%,3.98 µM (active),3.16 µM (active),–,–,–
NCCSC(c1ccccc1)c1ccccc1,> 11.4 µM,6.46%,1.58 µM (active),–,> 46 µM,> 9.22 µM,1.83% [at 11.4 µM],inactive,1.26 µM (active),–,–,0.794 µM (active),-39.5% [at 11.4 µM],–,–
O=c1[nH]cnc2[nH]cc(CN3CCCCC3)c12,> 11.4 µM,2.74%,inactive,0.346%,–,–,0.447% [at 11.4 µM],inactive,–,3.17%,–,–,–,inactive,–
c1ccc2c([C@@H]3CCN(CCN4CCOCC4)C3)c[nH]c2c1,> 11.4 µM,-11.8%,inactive,0.702%,> 46 µM,> 9.22 µM,3.19% [at 11.4 µM],inactive,–,–,–,–,–,–,–
Cc1c([C@@H](C)[C@H]2NC[C@H](C)C[C@@H]2O)ccc2c1C[C@@H]1[C@H]2CC=C2C[C@@H](O)CC[C@@]21C,> 11.4 µM,-4.38%,–,-1.08%,> 46 µM,–,-0.822% [at 11.4 µM],inactive,–,-6.08%,–,–,-38% [at 11.4 µM],–,1.3% [at 2.29 µM]
CC1(C)N=C(N)N=C(N)N1c1cccc(C(=O)Nc2ccc(S(=O)(=O)F)cc2)c1,> 11.4 µM,-0.165%,inactive,9.13%,> 46 µM,–,7.01% [at 11.4 µM],inactive,–,–,–,2 µM (active),–,–,–
O=C(O)C(O)(c1ccc(-c2ccccc2)cc1)c1ccc(-c2ccccc2)cc1,> 11.4 µM,-25.7%,inactive,-5.5%,> 46 µM,> 9.22 µM,1.15% [at 11.4 µM],inactive,–,–,3.16 µM (active),–,–,–,–
COc1cc2c(cc1OC)[C@@]13CCN4C=C5CCO[C@H]6CC(=O)N2[C@@H]1[C@@H]6[C@H]5C[C@H]43,> 11.4 µM,4.45%,5.01 µM (active),2.38%,–,–,3.62% [at 11.4 µM],–,–,16.4%,–,–,–,–,–
COC(=O)[C@@H]1c2cc3c(c(O)c2[C@@H](O)C[C@]1(C)O)C(=O)c1c(O)cc2c(c1C3=O)O[C@H]1O[C@@]2(C)[C@@H](O)[C@H](N(C)C)[C@H]1O,> 11.4 µM,-3.96%,–,-3.22%,> 46 µM,> 9.22 µM,-5.17% [at 11.4 µM],inactive,–,6.8%,–,–,–,–,–
COc1ccc(C[C@@H]2C(=O)N[C@H](C)C(=O)N(C)[C@@H]3C(=O)N(C)[C@@H](Cc4ccc(O)c(c4)Oc4ccc(cc4)[C@H]3O)C(=O)N[C@@H](C)C(=O)N[C@H](C)C(=O)N2C)cc1,> 11.4 µM,-121% (active),–,-105% (active),> 46 µM,–,3.04% [at 11.4 µM],inactive,–,-133% (active),–,–,–,–,–
O=P(O)(OP(=O)(O)c1ccccc1)c1ccccc1 (tested in a mixture with another compound),> 11.4 µM,-8.54%,–,2.23%,> 46 µM,> 9.22 µM,3.03% [at 11.4 µM],inactive,–,-3.07%,–,–,–,–,–
